Data reported in PubChem BioAssay AID1240 (Sanford-Burnham Center for Chemical Genomics, 2008).
The campaign covered roughly 50,000 compounds. About 800 (1.6%) showed an effect of 50% or more. The sample as a whole holds a higher share of strong results than the screen did.

target: Bcl-2-like protein 10 (Homo sapiens) (UniProt Q9HD36); assay: TR3 peptide-Bcl-B binding displacers, biochemical primary FP assay, phenotype converters (AID 1240); conditions: GST-Bcl-B / FITC-TR3 peptide fluorescence polarization; stronger effect = higher value; compound at 3.75 mg/L;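 also: 0% = Bcl-B with tracer peptide and DMSO and 100% = tracer peptide lacking Bcl-B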
Sequence (Q9HD36 whole entry, looked up): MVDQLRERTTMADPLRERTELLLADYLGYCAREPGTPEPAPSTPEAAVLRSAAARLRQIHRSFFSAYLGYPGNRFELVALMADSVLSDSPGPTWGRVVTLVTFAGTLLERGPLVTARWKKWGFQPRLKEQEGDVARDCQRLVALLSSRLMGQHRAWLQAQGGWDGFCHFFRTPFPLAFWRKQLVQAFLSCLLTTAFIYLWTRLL

Compound | displacement [%]
COc1ccc(OC)c(/C=C2\NC(=S)N(c3ccccc3)C2=O)c1 | 62.3
CCC1=NN2C(=N)/C(=C/c3ccc(OC)c(OC)c3)C(=O)N=C2S1 | -1.4
Cc1nc(-c2ccccc2)nc2[nH]c(-c3ccccc3)cc(=O)c12 | 69.8
COC(=O)c1cc(N=NC2=C(O)CC(C)(C)CC2=O)cc(C(=O)OC)c1 | -7.3
N#Cc1c(NC(=O)c2ccc(C(=O)O)cc2C(=O)O)sc2c1CCCC2 | 11
Cc1cccc(-c2cc(NC(=O)c3ccc(Br)cc3)n[nH]2)c1 | 9.4
O=C(O)c1ccc(-c2ccc(OC(F)(F)F)cc2)o1 | -7.6
O=C(O)CSc1nnc(-c2ccco2)n1-c1ccccc1 | 0.4
O=C(CSc1ccc(Cl)cc1)NCCc1ccc(F)cc1 | -8.3
CC(=O)Oc1ccc(N2C(=O)C3C4C=CC(C4=C(C)C)C3C2=O)cc1 (centres undefined) | -3.2
CC(C)(C)c1cc(C(=O)N/N=C/C=C/c2ccccc2)n[nH]1 | -9.5
O=C(NC12CC3CC(CC(C3)C1)C2)c1ccc(Cl)c(Cl)c1 | 6.9
CCOC(=O)C1=C(C)N=c2s/c(=C\c3c[nH]c4ccccc34)c(=O)n2C1c1cccc(OC)c1 (centres undefined) | 32.8
COC(=O)C1=C(C)N(C)C(C)=C(C(=O)OC)C1c1ccc(Br)cc1 | -10.8
O=C(c1ccc([N+](=O)[O-])cc1)N1CCN(CC2CC3C=CC2C3)CC1 (centres undefined) | -6.8
CCOC(=O)C1=C(O)/C(=C/c2cc(OC)c(OC)c(OC)c2)SC1=Nc1ccc(C)cc1 | -5.5
O=C(NCCCNC(=O)c1cccc(F)c1)c1cccc(F)c1 | 3.2
COc1ccc(N(CC(=O)NC(C)c2ccccc2)S(=O)(=O)c2ccccc2)cc1 (centres undefined) | 5.7
COCCNC(=O)c1nn2c(C(F)(F)F)cc(-c3ccc(OC)c(OC)c3)nc2c1Cl | 155
COC(=O)c1cc(Nc2nc3ccccc3nc2NS(=O)(=O)c2ccccc2)ccc1Cl | 158
Cc1ccc(N(CC(=O)O)S(=O)(=O)c2ccc(F)cc2)cc1 | 8.4
O=CN1CCN(c2nc(-c3ccccc3)c3cc(Br)ccc3n2)CC1 | 84.9
O=C1/C(=C/c2ccc3c(c2)OCO3)SC(=S)N1c1ccc(F)cc1 | 11.8
Cc1ccccc1NC(=O)CN(c1ccc(Oc2ccccc2)cc1)S(C)(=O)=O | 1.7
Cc1cccc(C=Nc2ccc(O)cc2)c1 | -8.4
COc1cc(/C=c2/sc3nc4ccccc4n3c2=O)cc(I)c1OCc1ccccc1 | 74.2

Compound | displacement [%]
CCCS(=O)(=O)c1c(S(=O)(=O)CCC)c2c(C)cccn2c1C(N)=O | -9.8
Cc1ccc(-c2nc3ccccc3o2)cc1NC(=O)c1ccc2c(c1)OCCO2 | 45.1
CC(=O)Nc1ccc(NC(=O)CSc2ccccn2)cc1 | -2.6
Nc1nonc1-c1ncc(-c2ccc(Br)cc2)nn1 | 30.1
O=C1/C(=C/c2cccc3ccccc23)SC(=S)N1Cc1ccco1 | 79.2
CCN1C(=O)N(CC)C2C1N(COC(C)=O)C(=O)N2COC(C)=O (centres undefined) | 1.5
O=C1N/C(=N/N=C/c2ccccc2O)SC1Cc1ccccc1 (centres undefined) | 1.4
COC(=O)C1=C(C)N(c2ccc(C)c(C)c2)/C(=C/c2ccc(OC)cc2)C1=O | 14.1
CCOC(=O)c1c(NC(=O)c2ccc(C(=O)c3ccccc3)cc2)sc2c1CCC2 | 10.7
COc1cc(OC)c(OC)cc1CNc1cccc(C)c1 | 4.3
CCOCCOC(=O)c1ccc(NC(=O)COc2ccc(C)cc2C)cc1 | -9
COc1ccccc1OCCn1cc(C=C2C(=O)N(C)C(=O)N(C)C2=O)c2ccccc21 | 3.5
COc1ccc(-c2c(C#N)c(N)nc3c2CCCCC3)cc1OC | -2.3
CC(C)(CNC(=O)c1cccnc1)CNC(=O)c1cccnc1 | 7.9
O=C1NC(=Nc2cccc(O)c2)S/C1=C\c1ccc(F)cc1 | 75.8
O=C(CCN1C(=O)/C(=C\c2cccs2)SC1=S)Nc1ccccc1C(=O)O | 19.8
O=c1oc2ccccc2nc1/C=C(\O)c1cccs1 | 61.3
O=C(c1nn2c(C(F)(F)F)cc(-c3ccccc3)nc2c1Cl)N1CCCC1 | 22.7
COc1cc(-c2csc(N)n2)ccc1O | 15.6
Cc1ccsc1/C=C1\SC(=S)N(C(C)c2ccccc2)C1=O (centres undefined) | -6.6
COc1cc(/C=N/NC(=O)/C(=C\C=C\c2ccccc2)NC(=O)c2ccccc2)cc(OC)c1O | -2.3
CCOc1ccc(/C=C2/SC(=S)NC2=O)cc1Cl | 11.7
COc1cccc2c1NC(c1ccccc1Br)C1CC=CC21 (centres undefined) | -4.2
Cc1cc(N2C(=O)NC(=O)/C(=C\c3ccco3)C2=O)ccc1Br | 74
CC(C)c1ccccc1OCCCN1CCOCC1 | -6
COC(=O)c1ccc(/C=c2\sc3nc(-c4ccc(C)cc4)nn3c2=O)cc1 | 10.7

Compound | displacement [%]
C/C(=N\NC(=O)CCc1c(C)n[nH]c1C)c1ccc(N)cc1 | -4
Oc1c(Cl)cc(Br)cc1/C=N/Nc1nc(N2CCOCC2)nc(N2CCOCC2)n1 | 9.3
CC1(C)Cc2ccccc2C(N/N=C/c2ccc(Cl)cc2)=N1 | -3.6
O=c1oc2ccc(Br)cc2cc1-c1nc(-c2ccc([N+](=O)[O-])cc2)cs1 | -7.2
COc1cc(OC)c(OC)cc1/C=C/c1cc(C(F)(F)F)[nH]c(=O)n1 | 7.5
CCN1C(=O)/C(=C\c2ccc(OCc3cccc4ccccc34)cc2)SC1=S | 106
COc1ccc(N(CC(=O)N2CCN(c3ccccc3OC)CC2)S(=O)(=O)c2ccccc2)c(OC)c1 | 8.6
Cc1ccc(NC(=S)NN2CCN(C)CC2)cc1 | 5.2
N#C/C(=C\c1cn(CC(=O)Nc2ccccc2)c2ccccc12)C(=O)Nc1ccccc1Cl | 126
C/C(=N\NC(=O)c1ccncc1)c1ccco1 | -4.8
CCOc1ccccc1NC(=O)c1c(NC(=O)c2ccccc2Br)sc2c1CCCC2 | -3.8
CN1CCN(c2ccc3c4c(cccc24)C(=O)N(CCO)C3=O)CC1 | 155
O=C(CC1Nc2ccccc2NC1=O)Nc1cccc(C(=O)O)c1 (centres undefined) | -2.4
O=C(/C=C/c1ccc(-c2ccc(Br)cc2)o1)c1ccc([N+](=O)[O-])cc1 | -1.7
CCn1cc(C(=O)NN)c(=O)c2cc(Br)ccc21 | 20.2
CCc1ccccc1NC(=O)c1c(NC(=O)c2ccccc2)sc2c1CCC2 | -15.6
CC(=O)Oc1ccc(/C=C2\C=C(c3ccc(C)cc3)OC2=O)cc1 | 34.5
O=C(COc1ccccc1[N+](=O)[O-])Nc1cc(-c2nc3ccccc3o2)ccc1Cl | 91.6
COc1ccccc1N1C(=O)NC(=O)/C(=C/c2ccc(OC)c3ccccc23)C1=O | 5.3
CN1/C(=C\C=N\Nc2ccc([N+](=O)[O-])cc2)C(C)(C)c2ccccc21 | -4.6
COc1c(Cl)ccc(Cl)c1C(=O)Nc1ccc(I)cc1 | -9.5
N#Cc1c(/N=C\c2ccc(N3CCOCC3)c([N+](=O)[O-])c2)sc2c1CCCC2 | 81.3
O=C(C1=C(O)C(=O)N(c2nncs2)C1c1ccccc1F)c1cccs1 (centres undefined) | 129
COc1ccc(C(=O)NNC2=Nc3cccc4cccc2c34)cc1 | -17.1
COc1ccccc1/C=C1\SC(=S)N(Cc2ccco2)C1=O | 1
C=CCc1ccccc1OCCOc1cccc(/C=c2\sc3nc4ccccc4n3c2=O)c1 | 13.4

Compound | displacement [%]
CCOc1ccc(/C=c2\sc3nc4ccccc4n3c2=O)cc1Cl | 19.1
Cc1cc(N2C(=O)NC(=O)/C(=C\C=C\c3ccco3)C2=O)ccc1Br | -3.7
CC(=O)NC1=NC(=O)/C(=C\C=Cc2ccccc2)S1 | -42.4
O=C(O)c1c(F)c(F)c(F)c(F)c1-c1ccc(Cl)cc1 | 11.8
COc1ccc(/C=C2N=C(/C=C/c3ccccc3)OC/2=O)cc1 | 88.6
CCCCOc1cc2oc(=O)c(CC)c(C)c2cc1CC | 0.2
C=CCNCCCCOc1ccc(Br)cc1 | 8.5
Cc1ccc(C(=O)Nc2ccc(NC(=O)c3ccco3)cc2)cc1C | -0.4
COc1ccc(N(CC(=O)Nc2ccccc2C)S(C)(=O)=O)cc1Cl | -10.4
O=C(NCCN1CCCC1=O)Nc1ccccc1 | 10.9
Cc1ccc(C2=N/C(=C\c3ccccc3)C(=O)O2)cc1 | -7.3
COc1ccc(OC)c(/C=C2/SC(=S)N(c3ccccc3OC)C2=O)c1 | -0.9
O=C(/C=C/c1ccc(-c2cccc([N+](=O)[O-])c2)o1)c1cc2ccccc2o1 | 119
Fc1ccc(/C=N/Nc2nnc(-c3ccccc3)c(-c3ccccc3)n2)cc1 | 5.2
CN1CCN(CCCOc2ccc(Br)cc2)CC1 | -8.4
COc1ccc(Cl)cc1NC(=O)C1=C(C)NC(=O)NC1c1cccc2ccccc12 (centres undefined) | 15.4
Cc1ccc(Nc2ccc([N+](=O)[O-])c3nonc23)cc1 | -2.1
COc1cccc(OCCn2cc(C=C3C(=O)NC(=S)NC3=O)c3ccccc32)c1 | 36.6
O=c1oc2cc(OCc3c(F)c(F)c(F)c(F)c3F)ccc2cc1-c1ccc2ccccc2n1 | -49.7
COc1cc(/C=C(\C#N)c2ccc([N+](=O)[O-])cc2)c(OC)cc1Br | 14.7
CCOc1cc(/C=N/n2cnnc2)ccc1OCCOc1ccc(Br)cc1 | 19.3
O=C(Nc1ccc2nn(-c3ccc(F)cc3)nc2c1)c1cc2ccccc2o1 | 2.5
O=C1c2ccccc2C(=O)N1CCc1nc2ccccc2c(=O)n1-c1ccc(Br)cn1 | -10.3
O=C(CCN1C(=O)/C(=C/c2cccs2)SC1=S)Nc1ccc(F)cc1 | 10.6
C/C(=N\N=C1\NC(=O)C(CC(=O)Nc2ccc(Cl)cc2Cl)S1)c1ccc(Cl)cc1 (centres undefined) | 15.5
CCN(CC)CCSc1nc(O)c(C2CCCCC2)c(=O)[nH]1 | -6.4
